From PubChem BioAssay
FMDV antiviral: FMDV antiviral activity by firefly signal; FMDV antiviral cell assay, firefly luciferase signal; Potency, µM (highest dose often 57.5 µM), for inactives: at the highest dose activity change, negative = inhibition, usual class: inhibitors; actives 0.23% (n = 120,000); AID 1745856; note: nearly all actives have a fitted effect of over 60% in size
FMDV RLuc: FMDV antiviral activity by Renilla signal. Potency, µM (titrated, usually from 57.5 µM), without a hit: at the top dose activity change, negative = inhibition, actives largely listed as inhibitors. AID 1745857. FMDV replicon cells, Renilla luciferase signal. actives 0.32% (n = 120,000); note: nearly all actives have a fitted effect of over 55% in size
Active calls of the source: *; ? = inconclusive; [ ] = another dose, or the depositor's remark. A selection: hits, their analogues and other compounds. The true share with any hit is near 0.51%. Calls come from the whole dose curve. % is set by controls: 0 for no effect and ±100 for the full control effect; potency is the fitted concentration of half-maximal effect.

SMILES	FMDV antiviral	FMDV RLuc
CCOc1cc(C2CC(=O)Nc3c(-c4ccc(OC)cc4)csc32)ccc1OCC(N)=O (stereo unspecified)	12.6µM*	8.91µM*
CCOc1ccc(C(=O)Nc2ccc3oc(-c4ccncc4)nc3c2)cc1Br	?	6.31µM*
COc1ccc(NS(=O)(=O)c2ccc(-n3cccn3)cc2)cc1OC	8.91µM*	?
C/C(=N/Nc1ccc2ccccc2c1)c1ccccc1	152.0%	10.2%
CCc1ccc(C(=O)N(Cc2ccco2)C2CC2)s1	16.2%	5.1%
c1ccc2oc(CSc3ccc4c(c3)OCCO4)nc2c1	171.4%	204.7%
Cc1ccc(C2(c3ccc(C)cc3)SC(=S)c3ccccc32)cc1	19.0%	-5.1%
CCc1ccc(CCC(=O)N(C)Cc2cccs2)cc1	47.9%	141.8%
CCOC(=O)c1sc(Nc2cccc(C)c2)nc1C(F)(F)F	0.0%	0.0%
O=C(NCCc1ccc(Cl)cc1)c1cc2ccccc2oc1=O	-7.3%	8.1%
O=C(Nc1nnc(C2CC2)s1)c1cc(-c2ccco2)nc2ccccc12	-5.0%	-5.6%
CCCCOc1ccc(CNC(=O)c2cc3n(n2)CCCN(Cc2ccc(C)cc2)C3=O)cc1	14.1µM*	-13.8%
CCN(Cc1ccc(OC)cc1)Cc1cc(=O)oc2ccc(C)cc12	2.6%	6.4%
COc1ccccc1NC(=O)CSc1nc2ccsc2c(=O)n1C	22.4µM*	22.4µM*
COc1ccc2c(c1)CC/C(=C\c1ccc(Br)o1)C2=O	110.9%	27.5%
Cc1cc(C(=O)Cn2c(Cl)nc3c2c(=O)n(C)c(=O)n3C)c(C)n1CCc1ccccc1	28.2µM*	7.94µM*
CCOc1ccccc1CN1CCCCCC1c1sccc1C (stereo unspecified)	77.3%	22.0%
CC(C)NC(=O)/C(C#N)=C\c1ccc(O)cc1	79.3%	7.8%
COC(=O)C1(NC(=O)COc2ccc(Cl)cc2Cl)CCCCC1	8.91µM*	8.91µM*
COc1cc(C)ccc1Oc1ccc(NC(=O)c2ccc3c(c2)NC(=O)CS3)cn1	?	25.1µM*
Cc1nc2ccccc2nc1SCC(=O)N(C)C(C)c1ccc(F)cc1 (stereo unspecified)	28.2µM*	35.5µM*
CCc1c(C)sc2c1CCN(C(=O)Nc1ccc(F)c(Cl)c1)C2c1ccc(F)cc1 (stereo unspecified)	35.5µM*	?
COc1ccc(CCNC(=O)c2c(O)nc3c(C)cccn3c2=O)cc1OC	-18.5%	-12.6%
CCOc1ccc2c(c1)cc(C(=O)NCc1ccco1)n2C	94.6%	22.0%
Cc1cc(C)c([N+](=O)[O-])cc1[N+](=O)[O-]	9.0%	-12.4%
SMILES	FMDV antiviral	FMDV RLuc
COc1ccc(C)cc1NC(=O)Cn1c(=O)oc2cc(S(=O)(=O)N3CCCCCC3)ccc21	-22.0%	3.3%
COc1ccc(CN2CCc3c(c(=O)n4ncc(C(=O)N5CCN(c6ccccc6OC)CC5)c4n3C)C2)cc1	2.82µM*	1.78µM*
C=CCN(CC=C)C(=O)c1cc(-c2ccc(OCC)cc2)nc2ccccc12	113.8%	33.0%
COc1ccccc1/C=C/C(=O)c1ccc(C)cc1OC	0.0%	31.4%
CC(C)Cn1c(N)c(-c2csc(Nc3ccc(Cl)cc3)n2)c(=O)n(C)c1=O	-5.9%	-8.4%
O=C(c1ccc(Cl)cc1)N1CCN(c2nc3ccccc3s2)CC1	13.4%	0.5%
COc1ccc(-c2nc(CSCC(=O)NCCCN3CCOCC3)c(C)o2)cc1OC	7.0%	0.6%
Cc1cccc(N2CCN(S(=O)(=O)c3csc(C(N)=O)c3)CC2)c1C	12.6µM*	8.91µM*
CCCC(=O)Nc1ccc2oc(-c3cccc(Cl)c3)nc2c1	21.0%	5.2%
N#CCOc1ccc(COc2cccc(C#N)c2)cc1	111.1%	7.7%
O=C(CN1CCN(C(=O)c2cc(=O)[nH]c3ccccc23)CC1)NCc1ccccc1	-6.4%	-12.4%
N#CCc1ccc(NC(=O)CNc2cccc(Br)c2)cc1	35.5%	70.4%
CCCCOC(=O)c1ccc(NC(=O)c2cc(=O)c3ccccc3o2)cc1	-19.1%	-4.6%
O=C(COC(=O)c1ccccc1-c1ccc(C(F)(F)F)cc1)c1cccc([N+](=O)[O-])c1	10µM*	8.91µM*
CC(=O)c1[nH]c(C)c(C(=O)NCc2ccc(Cl)cc2)c1C	11.2µM*	?
CC(=O)OC1CCC2(/C=N/O)[C@H]3CCC4(C)C(C5=CC(=O)OC5)CCC4(O)[C@@H]3CCC2(O)C1 (stereo partly specified)	0.794µM*	1µM*
COc1ccc(-c2nc(NCCN(C)C3CCCCC3)c3ccccc3n2)cc1	50.7%	-9.3%
Nc1nccnc1C(=O)NCc1ccc(O)cc1	12.8%	18.3%
CC(C)c1ccc(C(=O)COC(=O)c2ccc(N3CCOCC3)nc2)cc1	17.3%	19.9%
Cc1ccc(NC(=O)Cc2coc3ccc(C(C)C)cc23)cc1Cl	?	-19.1%
